Source: PubChem
VDR inh – Inhibitors of the vitamin D receptor (VDR): qHTS; VDR-SRC2-3 peptide fluorescence polarization, 2 h; 400,000 compounds, 0.93% hits; Vitamin D3 receptor (Homo sapiens), P11473; Potency, µM, for the others: max response, negative = inhibition, usual class: inhibitors; further: potency means the concentration at half of the fitted maximal effect; on the % scale 0 is the no-effect control and ±100 the full control effect
Target sequence (P11473 whole entry, looked up): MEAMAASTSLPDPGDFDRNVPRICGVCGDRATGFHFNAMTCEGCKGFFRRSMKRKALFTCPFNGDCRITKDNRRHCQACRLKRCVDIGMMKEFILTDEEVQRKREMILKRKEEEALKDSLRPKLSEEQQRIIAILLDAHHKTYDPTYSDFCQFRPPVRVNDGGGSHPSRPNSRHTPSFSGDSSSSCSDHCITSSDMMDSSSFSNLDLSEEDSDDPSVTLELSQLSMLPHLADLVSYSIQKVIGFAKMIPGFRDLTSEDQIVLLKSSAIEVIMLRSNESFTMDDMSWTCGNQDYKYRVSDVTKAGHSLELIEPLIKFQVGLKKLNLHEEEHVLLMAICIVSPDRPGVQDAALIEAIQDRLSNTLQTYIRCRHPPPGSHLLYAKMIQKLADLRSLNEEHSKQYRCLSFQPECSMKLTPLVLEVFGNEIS
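Two reagent solutions held at 4 deg C in the dark were dispensed, compounds pinned at 23 nl, and the mixture incubated 2 h at room temperature. Read-out: fluorescence polarization of VDR–SRC2-3 peptide binding.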
TSHR antag – Antagonists of the Thyroid Stimulating Hormone Receptor: HTS campaign; Thyrotropin receptor (Homo sapiens), P16473; TSHR-expressing cells, TSH-stimulated cAMP HTRF, 2 h; hits give low values; activity change, negative = inhibition, % at 11.5 µM; 330,000 compounds, 0.2% hits; AID 504810, 2011;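 active means activity change below a set negative limit, meaning inhibition stronger than a set level, cut at about -70% in these data; inconclusive means activity change between two set negative limits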; further: on the % scale 0 is the no-effect control and ±100 the full control effect
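TSHR-expressing cells, 200/well, pre-treated with compound, then stimulated with EC80 TSH (4nM final) for 2 hours at 37 deg C. cAMP measured by competitive HTRF: anti-cAMP cryptate antibody in lysis buffer plus cAMP-d2, read after 30 minutes at room temperature.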
PTAP TSG101 blk – qHTS Assay for Iinhibitors of HIV-1 Budding by Blocking the Interaction of PTAP/TSG101; 340,000 tested, under 10 active; Tumor susceptibility gene 101 protein (Homo sapiens), Q99816; AID 493005, 2010; Fluorescence polarization, FITC-PTAP peptide / Tsg101 binding; Potency, µM (top dose mostly 115 µM), inactives show top-dose activity change, negative = inhibition, usual class: inhibitors; active means well fitted inhibition curve with a large enough effect in the main read-out, with a control signal flat, not every such curve was filed as active; inconclusive means small, poorly fitted or top-dose-only effect, or effect the other way, or a change in a side signal; inactive means no such curve, though single readings can be large or run the other way; further: potency means the concentration at half of the fitted maximal effect; % of control where 0% means no effect
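FP read-out: FITC-PTAP peptide, 50 nM final, binding Tsg101 binding domain, 10 uM final; 20 min, r.t.; 10 mM HEPES pH 7.5, 0.15 M NaCl, 0.01% Tween 20, 3 mM EDTA, 0.1 mM TCEP.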
uPA generation – qHTS for Inhibitors of Cell Surface uPA Generation. cell surface uPA generation assay, qHTS. Potency, µM (highest dose often 38.3 µM), without a hit: at the highest dose activity change, negative = inhibition, usual class: inhibitors. 330,000 compounds, 0.31% hits; active means well fitted inhibition curve with a large enough effect; inconclusive means small, poorly fitted or top-dose-only effect; inactive means no such curve, though single readings can be large or run the other way; tested in mouse RAW 264.7 cells; further: potency means the concentration at half of the fitted maximal effect; on the % scale 0 is the no-effect control and ±100 the full control effect; nearly all actives have a fitted effect of over 55% in size
PLK1 PBD inh – qHTS for Inhibitors of PLK1-PDB (polo-like kinase 1 - polo-box domain): Primary Screen; AID 720504, 2013; Serine/threonine-protein kinase PLK1 (Homo sapiens), P53350; Potency, µM, inactives show max response, negative = inhibition, most hits filed as inhibitors; Plk1 PBD binding of FITC phosphopeptide, fluorescence polarization; 360,000 compounds, 2.8% hits; further: potency means the concentration at half of the fitted maximal effect; series mostly up to about 57 µM; on the % scale 0 is the no-effect control and ±100 the full control effect; nearly all actives have a fitted effect of over 65% in size
* hit, by the source's call; u = inconclusive; x = no result shown. An excerpt weighted towards active compounds, which were near 3.1% of everything screened. Unless noted, the call rests on the fitted dose curve; in most records, active means well fitted curve in the direction sought with a large enough effect; inconclusive means small, poorly fitted or top-dose-only effect, or another doubt; inactive means no such curve, though single readings can be large; an effect the other way counts as inactive or inconclusive.

SMILES	VDR inh	TSHR antag	PTAP TSG101 blk	uPA generation	PLK1 PBD inh
O=C(NCCc1ccccc1)C(=O)NC1CCCCC1	-9%	1	-9%	4%	-12%
C=CCc1cccc2cc(NC(C)=O)c(=O)oc12	-13%	2	-3%	4%	27µM*
COc1ccc(C)cc1NC(=O)C1CCCN(S(=O)(=O)c2ccc3c(c2)oc(=O)n3C)C1 (centres undefined)	-24%	x	x	x	x
O=[N+]([O-])c1cccc(C(=S)N2CCN(c3ccccc3)CC2)c1	u	11	-2%	2%	12µM*
C=CCN(C(=O)CC(NC(C)=O)c1ccccc1)c1nc(-c2ccc(S(C)(=O)=O)cc2)cs1 (centres undefined)	2%	-10	-7%	-2%	-9%
C=C(C(=O)c1ccccc1)C(c1ccccc1)C(C)C(=O)c1ccccc1 (centres undefined)	-8%	8	1%	-7%	-3%
COc1ccc(-c2csc(-c3ccc(O)cc3)n2)cc1	u	35	-8%	-12%	21µM*
CCCOc1ccc(CN(C(=O)c2cc(=O)c3ccc(C)cc3o2)C2CCS(=O)(=O)C2)cc1 (centres undefined)	-6%	x	x	x	x
COc1ccc2cc(C(=O)NCc3ccco3)c(=O)oc2c1	-3%	-3	-3%	3%	-12%
COc1ccc(C)c2sc(N(Cc3cccnc3)C(=O)COc3ccccc3)nc12	16%	x	x	x	x
Cc1ccc(NC(=O)c2ccco2)cc1C	11%	13	0%	-8%	21µM*
CCC(CC)C(=O)Nc1ccccc1SCc1cc(=O)c2cccc(C)c2[nH]1	15%	x	x	x	x
COc1cccc(/C=N/NC(=S)Nc2cccc(S(=O)(=O)N(C)C)c2)c1	79µM*	0	3%	-7%	8.4µM*
O=C(NC1CCCCC1)C(=S)NCCc1ccccc1	u	-14	3%	3%	24µM*
CC(=O)Nc1n[nH]c(=S)s1	50µM*	x	-3%	1%	-14%
O=C(Nc1cccc(C(=O)Nc2ccc(Br)cc2)c1)c1ccccc1	-2%	-14	0%	-22%	1%
COc1ccc(CNC(=S)Nc2ccccc2C)cc1	-24%	9	2%	4%	17µM*
CC(Oc1ccccc1)C(=O)N1CCN=C1SCc1ccccc1F (centres undefined)	4%	-4	0%	-5%	2%
COCCn1c(=O)c(-c2ccc(F)cc2)nc2cnc(N(C)C)nc21	0%	x	x	x	x
CCOC(=O)C1=CCN(S(=O)(=O)c2ccccc2C)C1c1cccc(C)c1 (centres undefined)	x	x	x	x	0%
Cc1sc2c(c1C)C(=O)NC(c1cccc(O)c1)N2 (centres undefined)	x	-9	x	x	x
COc1ccc(C)cc1-n1[nH]nnc1=S	9%	-4	0%	7%	-18%
CC(NC(=O)c1cnccn1)c1ccc(S(N)(=O)=O)cc1 (centres undefined)	-22%	6	-4%	-1%	27µM*
COc1ccc(NC(=S)Nc2cc(C)[nH]n2)cc1Cl	-8%	18	2%	6%	17µM*
CCn1c(=S)[nH]c2cc(S(=O)(=O)N3CCCCC3)ccc21	6%	-6	-10%	-15%	27µM*
SMILES	VDR inh	TSHR antag	PTAP TSG101 blk	uPA generation	PLK1 PBD inh
CCCCCC(=O)Nc1cc(S(=O)(=O)N2CCCCC2)ccc1N1CCCCC1	u	x	-2%	-7%	0%
O=C(CSc1nc(-c2ccccc2)c2ccccc2n1)Nc1ccc(F)cc1	7%	x	x	x	x
COc1ccc(OCc2cc(C(=O)N(C)CCC3CCOCC3)no2)c(Cl)c1	u	-4	0%	-28%	27µM*
[N-]=[N+]=NC(c1ccccc1)C(NC(=O)c1cc(C(F)(F)F)cc(C(F)(F)F)c1)c1ccccc1 (centres undefined)	x	x	x	x	-3%
COc1ccc(N=N/C(=C\O)C(=O)c2ccco2)cc1	-6%	1	-1%	1%	27µM*
Cc1noc(C)c1CSc1nc2ccccc2n1CCc1ccccc1	79µM*	-17	-3%	-7%	u
Cc1noc(C)c1-c1nc(NCc2cccs2)c2ccccc2n1	45µM*	x	x	x	x
O=C1COc2ccc(-c3cc(-c4ccc(Cl)cc4)c4c(n3)-c3ccccc3OC4)cc2N1	12%	x	x	x	x
CCC(CC)C(=O)Nc1cc(OC)c(OC)cc1C(=O)O	-15%	4	-3%	-3%	19µM*
CCOc1ccccc1OCCCC(=O)Nc1nc2ccccc2[nH]1	15%	15	-1%	-10%	-7%
C/C(=N/NC(=O)c1cc2ccccc2cc1O)C1C(=O)c2ccccc2C1=O	-25%	-43	-5%	8%	9.5µM*
COc1ccccc1-c1cc(C(=O)Nc2sc3c(c2C#N)CCC(C)C3)c2ccccc2n1 (centres undefined)	-7%	2	0%	3%	27µM*
Cc1ccc(S(=O)(=O)N2CCN(C(=O)c3cc(-c4ccc(Br)cc4)n[nH]3)CC2)c(C)c1	-1%	x	x	x	x
Cc1ccc2cc3cc(C(=O)N4CC(C)CC(C)C4)oc3nc2c1 (centres undefined)	-3%	-9	1%	-3%	13µM*
C[C@@H]1CN([C@@H](C)CO)C(=O)CCCn2nncc2CO[C@H]1CN(C)C(=O)Cc1ccccc1	x	x	x	x	-5%
COc1ccc(-c2cn3c(n2)sc2cc(C(=O)NCCC4=CCCCC4)ccc23)cc1	13%	x	x	x	x
CCC(CC)c1nn2c(=O)cc(COc3ccc(NC(=O)c4ccc(Cl)cc4)cc3)nc2s1	-4%	x	x	x	x
CC(C)Oc1ccc(C(=O)CCN2CCOCC2)cc1	45µM*	x	-2%	u	u
O=C(NCc1ccco1)c1ccc(Cl)s1	-14%	-1	-5%	0%	-9%
O=C(CCc1nnc2ccc(NCc3ccco3)nn12)N1CCN(c2ccccc2)CC1	u	-5	-4%	1%	19µM*
COc1ccc(C(=O)NCC(c2cccs2)S(=O)(=O)c2ccc(F)c(C)c2)cc1 (centres undefined)	11%	x	x	x	x
O=C(N/N=C/C=C/c1ccco1)c1cnccn1	u	-1	-2%	0%	-11%
COc1cc(/C=C2\CCCc3c2nc2ccccc2c3C(=O)O)cc(Br)c1O	-1%	-3	-9%	0%	-6%
CC(C)(C)C1CCc2c(sc(NC(=O)CSc3ncn[nH]3)c2C#N)C1 (centres undefined)	-22%	-19	-5%	x	19µM*
